Measurements as given in PubChem BioAssay (Tox21).
Several values for one entry are separate records, joined by “and”; a condition that tells them apart may be missing. Identical values can stand only once. Inconclusive results are not listed. Where a structure was tested more than once in an assay, its records may differ in their call. Activity calls are given as the source filed them. Unless noted, the call rests on the fitted dose curve; in most records, active means well fitted curve in the direction sought with a large enough effect in the repeat runs; inconclusive means weak or mixed curves; inactive means no such curve, though single readings can be large; an effect the other way counts as inactive or inconclusive.

What was measured:
[1] = qHTS assay to identify aromatase inhibitors - cell viability counter screen (AID 743084);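 further: cells stimulated with testosterone during compound exposure; nearly all actives have a fitted effect of over 55% in size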; further: potency means the concentration at half of the fitted maximal effect
[2] = target: Aryl hydrocarbon receptor (Homo sapiens) (UniProt P35869); test: qHTS assay to identify small molecule that activate the aryl hydrocarbon receptor (AhR) signaling pathway (AID 743085); further: nearly all actives have a fitted effect of over 15% in size; further: potency means the concentration at half of the fitted maximal effect;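 on activation: HG2L7.5c1 human HepG2 liver cells with stably integrated DRE-driven firefly reporter; series mostly up to about 70 µM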
Chain of Aryl hydrocarbon receptor (Homo sapiens) (P35869 whole entry, looked up): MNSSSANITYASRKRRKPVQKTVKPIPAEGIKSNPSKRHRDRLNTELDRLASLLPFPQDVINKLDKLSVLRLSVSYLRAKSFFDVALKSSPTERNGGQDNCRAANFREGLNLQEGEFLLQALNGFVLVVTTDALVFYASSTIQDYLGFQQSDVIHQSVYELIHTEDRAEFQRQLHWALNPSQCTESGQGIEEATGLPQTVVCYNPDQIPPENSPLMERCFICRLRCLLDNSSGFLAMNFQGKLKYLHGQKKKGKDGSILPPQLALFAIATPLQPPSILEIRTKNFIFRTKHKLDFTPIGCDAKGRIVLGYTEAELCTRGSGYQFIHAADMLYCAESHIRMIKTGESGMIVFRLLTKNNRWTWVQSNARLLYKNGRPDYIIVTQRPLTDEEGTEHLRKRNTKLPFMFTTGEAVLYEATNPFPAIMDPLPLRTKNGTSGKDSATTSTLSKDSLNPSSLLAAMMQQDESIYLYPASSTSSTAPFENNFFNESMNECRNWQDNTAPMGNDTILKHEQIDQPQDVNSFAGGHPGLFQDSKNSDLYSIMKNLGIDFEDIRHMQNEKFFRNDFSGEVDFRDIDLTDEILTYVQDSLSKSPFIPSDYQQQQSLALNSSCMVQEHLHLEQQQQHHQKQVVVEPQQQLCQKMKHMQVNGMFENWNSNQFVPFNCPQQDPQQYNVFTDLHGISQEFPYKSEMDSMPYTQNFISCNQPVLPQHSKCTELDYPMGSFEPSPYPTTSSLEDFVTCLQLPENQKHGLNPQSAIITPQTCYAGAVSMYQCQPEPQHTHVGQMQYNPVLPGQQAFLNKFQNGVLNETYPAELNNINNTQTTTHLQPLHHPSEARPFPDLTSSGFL
Outline: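 24 h compound exposure, 37C, HepG2-derived HG2L7.5c1 cells with DRE-responsive luciferase. Readouts: fluorescence viability, then luminescence at room temperature after 30 min.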

[3] = qHTS assay to identify small molecule that activate the aryl hydrocarbon receptor (AhR) signaling pathway - cell viability counter screen (AID 743086); further: nearly all actives have a fitted effect of over 45% in size; further: potency means the concentration at half of the fitted maximal effect;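 on viability change, negative = cytotoxic: HepG2 liver cells carrying the AhR DRE luciferase reporter; series mostly up to about 70 µM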
Outline: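 HepG2-AhR-luc (HG2L7.5c1) cells, 4000/well, were preincubated 5 h at 37C, exposed to compound in qHTS format for 24 hr at 37C, then given CellTiter-Fluor for 30 min; viability was read as fluorescence in the reporter wells.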

[4] = target: Peroxisome proliferator-activated receptor gamma (Homo sapiens) (UniProt P37231); test: qHTS assay to identify small molecule antagonists of the peroxisome proliferator-activated receptor gamma (PPARg) signaling pathway (AID 743191; calls by dose curve; further: series mostly up to about 63 µM; nearly all actives have a fitted effect of over 30% in size)
Chain of Peroxisome proliferator-activated receptor gamma (Homo sapiens) (P37231 whole entry, looked up): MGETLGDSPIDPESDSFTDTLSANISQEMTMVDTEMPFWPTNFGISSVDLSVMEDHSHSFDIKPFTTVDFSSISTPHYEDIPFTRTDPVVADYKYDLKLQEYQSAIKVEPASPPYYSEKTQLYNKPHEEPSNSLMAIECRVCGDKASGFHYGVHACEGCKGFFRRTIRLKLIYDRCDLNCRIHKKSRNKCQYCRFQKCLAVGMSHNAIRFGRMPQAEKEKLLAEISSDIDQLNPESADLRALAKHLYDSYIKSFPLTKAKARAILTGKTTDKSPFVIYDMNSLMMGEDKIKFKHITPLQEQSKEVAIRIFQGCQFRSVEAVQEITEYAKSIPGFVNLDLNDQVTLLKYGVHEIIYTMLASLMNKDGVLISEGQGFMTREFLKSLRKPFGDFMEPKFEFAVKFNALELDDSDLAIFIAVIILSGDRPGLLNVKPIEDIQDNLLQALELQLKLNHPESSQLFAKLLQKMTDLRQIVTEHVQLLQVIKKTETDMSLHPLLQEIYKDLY
Outline: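 GeneBLAzer PPARg UAS-bla HEK293H cells carrying a UAS-driven beta-lactamase reporter were plated at 3000 cells/well, preincubated 5 h at 37C, then given compound for 17 h at 37C; LiveBLAzer B/G FRET substrate was read after 1 h at room temperature.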

[5] = qHTS assay to identify small molecule antagonists of the peroxisome proliferator-activated receptor gamma (PPARg) signaling pathway - cell viability counter screen (AID 743194); further: nearly all actives have a fitted effect of over 55% in size; further: potency means the concentration at half of the fitted maximal effect
Outline: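 PPARg-UAS-bla HEK293H cells were plated, rested 5 h at 37 C, then treated with compounds plus rosiglitazone (50 nM final) for 17 h at 37 C; viability was then read by CellTiter-Glo luminescence after 30 min at room temperature.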

[6] = qHTS assay for small molecule activators of the heat shock response signaling pathway - cell viability counter screen (AID 743209); further: nearly all actives have a fitted effect of over 50% in size
Outline: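 Luminescence from CellTiter-Glo, added after the beta-lactamase FRET read, gave the viability signal. Cells were HSE-bla HeLa treated with DMSO-dissolved compounds for 5 h at 37 C following overnight plating.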

[7] = qHTS assay for small molecule activators of the heat shock response signaling pathway (AID 743210; active means well fitted activation curve with a large enough effect in the signal ratio in the repeat runs, with a control signal flat, not every such curve was filed as active; the % refers to the signal ratio;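 further: HeLa cells with beta-lactamase reporter driven by heat shock elements; series mostly up to about 63 µM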)
Outline: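 Reporter gene assay: HeLa cells stably bearing an HSE-bla construct, compound treatment 5 h at 37 C, LiveBLAzer substrate 2.5 h at RT, fluorescence intensity.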

[8] = qHTS assay to identify small molecule agonists of the peroxisome proliferator-activated receptor delta (PPARd) signaling pathway - cell viability counter screen (AID 743211); further: nearly all actives have a fitted effect of over 55% in size; further: potency means the concentration at half of the fitted maximal effect
Outline: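 Luminescent ATP viability assay (CellTiter-Glo, 30 min RT) in UAS-bla HEK293H cells carrying the PPAR delta reporter construct, 3000 cells/well, after a 17 h compound treatment at 37 C.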

[9] = target: Bile acid receptor (Homo sapiens) (UniProt Q96RI1); test: qHTS assay to identify small molecule agonists of the farnesoid-X-receptor (FXR) signaling pathway (AID 743220; active means well fitted activation curve with a large enough effect in the signal ratio in the repeat runs, not every such curve was filed as active; the % refers to the signal ratio)
Chain of Bile acid receptor (Homo sapiens) (Q96RI1 whole entry, looked up): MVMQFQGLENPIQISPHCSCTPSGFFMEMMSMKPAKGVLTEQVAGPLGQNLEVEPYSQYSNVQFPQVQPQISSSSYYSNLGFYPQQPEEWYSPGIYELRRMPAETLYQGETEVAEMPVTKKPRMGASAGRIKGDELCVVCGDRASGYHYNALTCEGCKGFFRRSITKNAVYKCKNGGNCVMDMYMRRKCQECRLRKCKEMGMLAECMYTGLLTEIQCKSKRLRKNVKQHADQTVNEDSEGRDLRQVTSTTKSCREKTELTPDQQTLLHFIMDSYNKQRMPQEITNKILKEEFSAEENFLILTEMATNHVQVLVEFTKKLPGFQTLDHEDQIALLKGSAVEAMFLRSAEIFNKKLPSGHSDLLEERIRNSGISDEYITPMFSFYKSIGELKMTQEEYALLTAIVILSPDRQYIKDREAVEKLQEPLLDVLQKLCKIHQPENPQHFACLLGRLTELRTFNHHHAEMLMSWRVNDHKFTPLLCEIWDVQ
Outline: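 Beta-lactamase reporter under UAS control in GeneBLAzer FXR HEK 293T cells (5000/well) measured with LiveBLAzer FRET substrate after 2 h at room temperature. Compound exposure lasted 16 h at 37C.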

[10] = qHTS assay to identify small molecule antagonists of the farnesoid-X-receptor (FXR) signaling pathway - cell viability counter screen (AID 743221; active means well fitted cell-killing curve with a large enough effect in the repeat runs, not every such curve was filed as active; further: nearly all actives have a fitted effect of over 50% in size)
Outline: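 In GeneBLAzer FXR-UAS-bla HEK 293T cells stimulated with 50 uM chenodeoxycholic acid (final), compounds acted for 16 h at 37 C. Viability was assessed afterwards by CellTiter-Glo luminescence.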

[11] = target: Peroxisome proliferator-activated receptor gamma (Homo sapiens) (UniProt P37231); test: qHTS assay to identify small molecule agonists of the peroxisome proliferator-activated receptor gamma (PPARg) signaling pathway (AID 743094; active means well fitted activation curve with a large enough effect in the signal ratio in the repeat runs, not every such curve was filed as active; the % refers to the signal ratio)
Outline: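 Beta-lactamase FRET fluorescence was the read-out after a 1 h room-temperature substrate step, following 17 h compound treatment at 37C of HEK293H cells expressing a UAS-driven bla reporter responsive to PPARg.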

[12] = qHTS assay for small molecule agonists of the antioxidant response element (ARE) signaling pathway (AID 743202; active means well fitted activation curve with a large enough effect in the signal ratio in the repeat runs, not every such curve was filed as active; the % refers to the signal ratio; further: potency means the concentration at half of the fitted maximal effect)
Outline: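 Compounds delivered in DMSO to ARE-bla HepG2 cells (2,000 cells/well, pre-incubated 5 h) and left 16 h at 37 C. LiveBLAzer B/G FRET substrate then added for 2 h at RT before fluorescence reading.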

[13] = qHTS assay for small molecule agonists of the antioxidant response element (ARE) signaling pathway - cell viability counter screen (AID 743203; calls by dose curve; further: nearly all actives have a fitted effect of over 55% in size)
Outline: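 HepG2 cells carrying ARE-driven beta-lactamase; 2,000 cells/well; 5 hrs plating; compound pinned from DMSO; 16 hrs 37C/5% CO2; CellTiter-Glo added; 30 min RT; luminescence.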

[14] = target: Peroxisome proliferator-activated receptor delta (Homo sapiens) (UniProt Q03181); test: qHTS assay to identify small molecule agonists of the peroxisome proliferator-activated receptor delta (PPARd) signaling pathway (AID 743212; calls by dose curve)
Chain of Peroxisome proliferator-activated receptor delta (Homo sapiens) (Q03181 whole entry, looked up): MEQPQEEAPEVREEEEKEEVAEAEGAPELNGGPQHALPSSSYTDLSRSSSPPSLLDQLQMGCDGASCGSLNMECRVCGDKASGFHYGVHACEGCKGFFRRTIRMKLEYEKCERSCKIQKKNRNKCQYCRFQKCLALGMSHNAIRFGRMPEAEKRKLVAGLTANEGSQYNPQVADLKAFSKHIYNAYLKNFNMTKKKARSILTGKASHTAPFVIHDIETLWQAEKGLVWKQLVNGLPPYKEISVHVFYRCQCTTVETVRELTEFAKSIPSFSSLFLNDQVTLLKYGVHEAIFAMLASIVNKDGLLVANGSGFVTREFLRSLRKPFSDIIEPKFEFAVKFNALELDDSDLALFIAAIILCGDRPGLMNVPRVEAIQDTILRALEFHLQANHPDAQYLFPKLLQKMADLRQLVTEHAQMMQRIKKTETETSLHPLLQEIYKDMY
Outline: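 A PPARd-bla HEK293H line with beta-lactamase under an Upstream Activator Sequence is treated with compounds at 37 C. Substrate loading for 2 h at room temperature precedes the fluorescence measurement.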

[15] = qHTS assay to identify small molecule antagonists of the peroxisome proliferator-activated receptor delta (PPARd) signaling pathway - cell viability counter screen (AID 743213); further: nearly all actives have a fitted effect of over 50% in size
Outline: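 Viability counter-screen, qHTS format: PPARd-bla HEK293H, L165041 300 nM final, 17 h compound exposure at 37 C, CellTiter-Glo luminescence after 30 min RT.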

[16] = target: Peroxisome proliferator-activated receptor delta (Homo sapiens) (UniProt Q03181); test: qHTS assay to identify small molecule antagonists of the peroxisome proliferator-activated receptor delta (PPARd) signaling pathway (AID 743215; active means well fitted inhibition curve with a large enough effect in the signal ratio in the repeat runs, not every such curve was filed as active; the % refers to the signal ratio;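 further: cells stimulated with agonist L165041 at 300 nM final during compound exposure; series mostly up to about 62 µM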)
Outline: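 Read-out is beta-lactamase FRET fluorescence, measured 2 h after substrate addition at room temperature. Beforehand, UAS-bla HEK293H cells carrying the PPARd reporter were exposed to compounds with L165041 at 300 nM final for 17 h at 37 C.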

[17] = target: Vitamin D3 receptor (Homo sapiens) (UniProt P11473); test: qHTS assay to identify small molecule agonists of the vitamin D receptor (VDR) signaling pathway (AID 743222; calls by dose curve)
Chain of Vitamin D3 receptor (Homo sapiens) (P11473 whole entry, looked up): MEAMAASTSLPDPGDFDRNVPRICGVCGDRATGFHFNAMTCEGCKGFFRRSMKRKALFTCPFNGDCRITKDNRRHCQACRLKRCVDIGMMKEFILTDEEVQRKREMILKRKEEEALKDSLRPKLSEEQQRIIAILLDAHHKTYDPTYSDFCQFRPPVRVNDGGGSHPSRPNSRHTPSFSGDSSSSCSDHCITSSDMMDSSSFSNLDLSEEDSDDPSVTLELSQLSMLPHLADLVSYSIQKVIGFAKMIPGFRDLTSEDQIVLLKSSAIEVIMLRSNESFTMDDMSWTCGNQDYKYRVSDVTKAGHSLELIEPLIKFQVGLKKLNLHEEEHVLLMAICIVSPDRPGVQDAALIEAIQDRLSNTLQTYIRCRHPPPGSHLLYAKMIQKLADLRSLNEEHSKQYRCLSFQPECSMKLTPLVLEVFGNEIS
Outline: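 VDR-bla cells, 2,000/well; 4 h preincubation 37C; cpd (DMSO) 16 h; LiveBLAzer B/G substrate 2 h RT; fluorescence intensity read.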

[18] = target: Vitamin D3 receptor (Homo sapiens) (UniProt P11473); test: qHTS assay to identify small molecule antagonists of the vitamin D receptor (VDR) signaling pathway (AID 743223; active means well fitted inhibition curve with a large enough effect in the signal ratio in the repeat runs, not every such curve was filed as active; the % refers to the signal ratio)
Outline: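 Agonist 1alpha,25-dihydroxyvitamin D3 (3 nM in well) was added with each compound to VDR-bla cells preincubated 4 h. Cells stood 16 h at 37C, then FRET substrate 2 h at room temperature; fluorescence intensity recorded.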

[19] = qHTS assay to identify small molecule agonists of the farnesoid-X-receptor (FXR) signaling pathway - cell viability counter screen (AID 743218); further: nearly all actives have a fitted effect of over 45% in size; further: potency means the concentration at half of the fitted maximal effect
Outline: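 HEK 293T FXR-bla cells; 5 h pre-incubation, 16 h compound exposure at 37 C; LiveBLAzer substrate 2 h RT, then CellTiter-Glo 30 min RT, luminescence.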

[20] = target: Bile acid receptor (Homo sapiens) (UniProt Q96RI1); test: qHTS assay to identify small molecule antagonists of the farnesoid-X-receptor (FXR) signaling pathway (AID 743217; active means well fitted inhibition curve with a large enough effect in the signal ratio in the repeat runs, not every such curve was filed as active; the % refers to the signal ratio; further: potency means the concentration at half of the fitted maximal effect)
Outline: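 HEK 293T FXR-UAS-bla, 5000 cells/well; compound + CDCA 50 uM final; 16 h, 37 °C; B/G FRET substrate 2 h RT; fluorescence.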
On the % scale 0 is the no-effect control and ±100 the full control effect.

OCc1cc(C(O)CNCCCCCCOCCCCc2ccccc2)ccc1O (stereo unspecified)
26.6 µM (active) and inactive: Potency [2]
active: Potency [1] 11.9 µM and 9.44 µM | Potency [3] 26.6 µM and 13.3 µM | Potency [8] 26.6 µM
inactive: Potency [4] | Potency [5] | Potency [6] | Potency [7] | Potency [9] | Potency [10]

C/C(=C(\CCOP(=O)(O)O)SC(=O)c1ccccc1)N(C=O)Cc1cnc(C)nc1N
inactive: Potency [1] | Potency [2] | Potency [11] | ratio activity, negative = inhibition [4] 3.86% [at 5.95 µM] | activity change, negative = cytotoxicity [5] 4.9% [at 5.95 µM] | activation [12] 14.1% [at 8.36 µM] | viability change, negative = cytotoxic [13] 8.52% [at 8.36 µM] | activity change, negative = cytotoxicity [6] -16.4% [at 5.95 µM] | activation [7] 1.29% [at 5.95 µM] | activation [14] -1.46% [at 5.95 µM] | viability change, negative = cytotoxic [15] 1.06% [at 6.26 µM] | ratio activity, negative = inhibition [16] 6.78% [at 6.26 µM] | activity change, negative = cytotoxicity [10] 0.132% [at 5.95 µM] | activation [17] -0.529% [at 6.01 µM] | activity change, negative = inhibition [18] 2.53% [at 6.95 µM]

O=[N+]([O-])c1cccc(S(=O)(=O)O)c1
inactive: Potency [1] | Potency [2] | Potency [11] | Potency [4] | Potency [5] | Potency [13] | Potency [6] | Potency [7] | Potency [14] | Potency [15] | Potency [10] | Potency [17] | outcome [18]

COC(C)OC
inactive: Potency [1] | Potency [2] | Potency [11] | Potency [4] | Potency [5] | Potency [12] | Potency [13] | Potency [6] | Potency [7] | Potency [8] | Potency [15] | Potency [16] | Potency [19] | Potency [10]

COc1cccc(N(C)C(=S)Oc2ccc3c(c2)CCCC3)n1
inactive: Potency [1] | Potency [2] | Potency [3] | Potency [5] | Potency [13] | Potency [6] | Potency [15] | Potency [16] | Potency [19] | Potency [17] | outcome [18]

CC[N+]1(CC)CCC(=C(c2ccccc2)c2ccccc2)C1C (stereo unspecified)
inactive: Potency [1] | Potency [2] | Potency [11] | Potency [4] | Potency [5] | Potency [12] | Potency [13] | Potency [6] | Potency [7] | Potency [8] | Potency [14] | Potency [15] | Potency [19] | Potency [17] | outcome [18]

C=C1C(=C/C=C2\CCC[C@]3(C)[C@@H]([C@H](C)/C=C/[C@@H](O)C4CC4)CC[C@@H]23)C[C@@H](O)C[C@@H]1O
inactive: Potency [1] | Potency [2] | Potency [3] | Potency [9]
active: Potency [5] 26.6 µM | Potency [12] 2.66 µM | Potency [20] 29.8 µM

CC(C)(C)Cl
inactive: Potency [1] | Potency [2] | Potency [11] | Potency [4] | Potency [5] | Potency [12] | Potency [13] | Potency [6] | Potency [7] | Potency [8] | Potency [15] | Potency [20] | Potency [19] | Potency [9] | Potency [10] | Potency [17] | outcome [18]

CCCCC(=O)OCC(=O)[C@H]1[C@H](C)C[C@H]2[C@@H]3C[C@H](F)C4=CC(=O)C=C[C@]4(C)[C@@]3(F)[C@@H](O)C[C@@]21C
inactive: Potency [1] | Potency [2] | Potency [11] | Potency [5] | Potency [12] | Potency [13] | Potency [6] | Potency [8] | Potency [15] | Potency [19] | Potency [10] | Potency [17] | outcome [18]

CC(C)OC(=O)C(C)N(C(=O)c1ccccc1)c1ccc(F)c(Cl)c1 (stereo unspecified)
inactive: Potency [1] | Potency [2] | Potency [11] | Potency [4] | Potency [5] | Potency [13] | Potency [6] | Potency [7] | Potency [14] | Potency [15] | Potency [19] | outcome [18]

CC(=O)[O][Al]
inactive: Potency [1] | Potency [2] | Potency [3] | Potency [5] | Potency [12] | Potency [13] | Potency [6] | Potency [15] | Potency [19]

Cc1oc2c(NC(=O)c3c(Cl)cccc3Cl)cccc2c1C(C)(C)O
inactive: Potency [1] | Potency [3] | Potency [5] | Potency [6] | Potency [7] | Potency [14] | Potency [16] | Potency [9] | Potency [10] | outcome [18]
active: Potency [2] 8.63 µM | Potency [20] 38.9 µM | Potency [19] 21.9 µM

O=C(O)C(S)C(S)C(=O)O (stereo unspecified)
inactive: Potency [1] | Potency [2] | Potency [3] | Potency [5] | Potency [6] | Potency [8] | Potency [14] | Potency [15] | Potency [20] | Potency [19] | Potency [9] | Potency [10] | Potency [17] | outcome [18]

COc1cc(C(=O)OCCCN2CCCN(CCCOC(=O)c3cc(OC)c(OC)c(OC)c3)CC2)cc(OC)c1OC
inactive: Potency [2] | Potency [3] | Potency [5] | Potency [13] | Potency [6] | Potency [7] | Potency [8] | Potency [16] | Potency [10] | Potency [17]
active: Potency [1] 8.41 µM | Potency [12] 11.9 µM

CC1CCC(=O)C1=O (stereo unspecified)
inactive: Potency [1] | Potency [2] | Potency [11] | Potency [4] | Potency [5] | Potency [12] | Potency [13] | Potency [6] | Potency [7] | Potency [15] | Potency [16] | Potency [20] | Potency [19] | Potency [9] | Potency [10]

C[C@H]1C[C@H]2[C@@H]3CCC4=CC(=O)C=C[C@]4(C)[C@@]3(Cl)[C@@H](O)C[C@]2(C)[C@@]1(O)C(=O)CO
inactive: Potency [1] | Potency [2] | Potency [11] | Potency [4] | Potency [5] | Potency [12] | Potency [13] | Potency [6] | Potency [7] | Potency [8] | Potency [14] | Potency [16] | Potency [19] | Potency [10] | Potency [17] | outcome [18]

CCCCCCCCCCCC(=O)OC[C@@H](O)[C@H]1OC[C@H](OCCO)[C@H]1OCCO
inactive: Potency [1] | Potency [2] | Potency [11] | Potency [4] | Potency [5] | Potency [13] | Potency [6] | Potency [17]

CN(C)c1ccc(C(c2ccccc2)c2ccc(N(C)C)cc2)cc1
inactive: Potency [1] | Potency [2] | Potency [3] | Potency [5] | Potency [12] | Potency [13] | Potency [6] | Potency [7] | Potency [15] | Potency [19] | Potency [17] | outcome [18]
